Test results reported in PubChem BioAssay AID686978 (National Center for Advancing Translational Sciences (NCATS), 2013).
The campaign covered roughly 420,000 compounds. About 64,000 (15%) were called active. Roughly 27% stayed inconclusive and do not appear here. Calls follow the shape of the dose curve; as a rule, active = well fitted inhibition curve with a large enough effect; inconclusive = small, poorly fitted or top-dose-only effect; inactive = flat fitted curve, though single readings scatter. The list is a sample of the results. Entries that show only a call come without a potency.
Potency is read from the fitted curve at half-maximal effect.

Assay: qHTS for Inhibitors of human tyrosyl-DNA phosphodiesterase 1 (TDP1): qHTS in cells in absence of CPT; also: nearly all actives have a fitted effect of over 55% in size
Conditions: DT40 Tdp1-/- hTDP1 cells, no CPT, ATP luminescence, 48 h; activity change, negative = growth inhibition: at 46.2 µM (top of the series)
In short: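 Readout: luminescence from CellTiter-Glo after 30 min in the dark at RT. Cells: DT40 Tdp1-/- with stable hTDP1, 400/well. Exposure: compounds alone, ≥48 hr, 37 °C.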
For CCCC(=O)C1=C(N(C)c2ccccc2)CC(C)(C)C(C(=O)OC)C1=O (centres undefined), the Potency was “inactive”.
For Cc1cc2nc(NC(=O)c3ccc(S(=O)(=O)N4CCOCC4)cc3)sc2cc1C, the Potency was “inactive”.
In the case of Cc1cc(=O)oc2c3c(cc(OCC(=O)NCc4ccccn4)c12)OC(C)(C)CC3, the Potency is reported as 25.9 µM (active).
With COC(=O)CSc1nc(C2CC2)nc2ccccc12 the Potency was “inactive”.
In the case of COc1ccc(-n2nc(C(=O)NCC(=O)N3CCC(C(N)=O)CC3)c3ccccc3c2=O)cc1OC, the Potency is reported as “inactive”.
For O=C(CCCl)Nc1ccc(S(=O)(=O)NCc2ccco2)cc1, the Potency was “inactive”.
For CC(C)(C)n1c(=O)[nH]c2c(c1=O)CCC2, the Potency was “inactive”.
In the case of O=C(CCS(=O)(=O)c1cc(Br)cc2c1N(C(=O)C1CC1)CC2)Nc1ccc(Br)cc1F, the Potency is reported as “inactive”.
In the case of CCC(C)C(=O)Nc1cc([N+](=O)[O-])ccc1Cl (centres undefined), the Potency is reported as “inactive”.
With c1ccc2c(c1)OCCOCCOCCO2 the Potency was “inactive”.
With COc1cccc(CC2(CO)CCCN(Cc3nc(-c4cccs4)oc3C)C2)c1 (centres undefined) the Potency was 20.6 µM (active).
With CCOC(=O)c1c(NC(=O)CSc2nccc(=O)[nH]2)sc(C)c1C the Potency was “inactive”.
For CC(NC(=O)CCc1cn(Cc2ccccc2Cl)c2ccccc12)c1ccccc1 (centres undefined), the Potency was 23.1 µM (active).
In the case of COc1ccc(NC(=O)NCc2ccc3c(c2)OCO3)c(OC)c1, the Potency is reported as “inactive”.
With COCCCNC(=O)C1CCC(CNS(=O)(=O)c2ccc(OC)cc2)CC1 (centres undefined) the Potency was “inactive”.
For O=C(O)CC(Cc1ccccc1)C(=O)Nc1ccc([N+](=O)[O-])cc1 (centres undefined), the Potency was “inactive”.
In the case of CSc1ncccc1C(=O)OCC(=O)N1CCOCC1, the Potency is reported as “inactive”.
For CC1CN(Cc2ccccc2)C(=S)NC1=O (centres undefined), the Potency was “inactive”.
For O=C(Nc1cccc(S(=O)(=O)N2CCCC2)c1)c1cncc(Br)c1, the Potency was 13 µM (active).
For Cc1cccc(NS(=O)(=O)c2ccc(-c3cnc(C4CC4)o3)cc2)c1, the Potency was 0.58 µM (active).
With COc1ccc(/C=N/NC(=O)c2cccc(C(F)(F)F)c2)cc1 the Potency was “inactive”.
For COc1ccc(CCNS(=O)(=O)c2ccc(F)cc2)cc1OC, the Potency was “inactive”.
In the case of Cc1nc2c(OCc3ccc(Cl)cc3Cl)cccn2c1N(C)CC1CC1, the Potency is reported as 16.4 µM (active).
For CC1(C)O[C@@H]2CC3C4C[C@H](F)C5=CC(=O)C=CC5(C)C4C(O)CC3(C)[C@]2(C(=O)CO)O1 (some centres undefined), the Potency was “inactive”.
In the case of CC(=O)c1cccc(NC(=S)N2CCN(S(C)(=O)=O)CC2)c1, the Potency is reported as “inactive”.
With COc1ccccc1N1CCN(/N=C\C(Br)=C\c2ccccc2)CC1 the Potency was 7.31 µM (active).
With CC1(C(=O)Nc2cccc3c2CCCC3)CCN1C(=O)C1(c2ccccc2)CC1 (centres undefined) the Potency was 14.6 µM (active).
For CC(=O)Nc1ccc(NC(=O)C(C)n2c3ccccc3c3nc(=O)cc(C)n32)cc1 (centres undefined), the Potency was “inactive”.
With CCOC(=O)c1sc(=NC(=O)/C=C/c2cccs2)n(C)c1C the Potency was “inactive”.
With CN(C)/C=C/C(=O)c1cnc2sccn2c1=O the Potency was “inactive”.
With O=C(CSC1=NCCS1)Nc1nc(-c2ccccc2)cs1 the Potency was “inactive”.
In the case of Cc1ccc2nsnc2c1S(=O)(=O)N1CCCC1C(=O)O (centres undefined), the Potency is reported as “inactive”.
In the case of COc1ccc2oc(=N)c(C(=O)Nc3ccc(Br)cc3)cc2c1, the Potency is reported as “inactive”.
With CCCCn1c(N)c(N(CCOC)C(=O)c2cccc(S(=O)(=O)N3CCCCC3)c2)c(=O)[nH]c1=O the Potency was “inactive”.
For O=C(NCCC1CCCCN1S(=O)(=O)c1cccs1)C(=O)Nc1ccc(F)cc1F (centres undefined), the Potency was 2.59 µM (active).
With CCOc1ccc(S(=O)(=O)N2CCC(C(=O)NCc3ccccn3)CC2)cc1Cl the Potency was “inactive”.
In the case of Cc1ccc2oc(=O)ccc2c1, the Potency is reported as “inactive”.
In the case of O=C(CCC(=O)c1cccs1)Nc1nc2ccccc2s1, the Potency is reported as “inactive”.
For CC1=C(C(=O)N(C)C)CC(CC(=O)NCCN2CCOCC2)C(=O)N1Cc1ccccc1 (centres undefined), the Potency was “inactive”.
For CCCC(=O)N1CCC1(C)C(=O)Nc1ccc(-n2cncn2)cc1 (centres undefined), the Potency was “inactive”.
In the case of COC(=O)[C@H](CC(C)C)NC(=O)N1CCCCC1C (some centres undefined), the Potency is reported as “inactive”.
With Cc1ncoc1C(=O)NCCC(c1ccccc1)c1ccccc1 the Potency was “inactive”.
With S=c1[nH]nc2c3c4c(sc3ncn12)CCCC4 the Potency was “inactive”.
For O=C(CSc1nnc2ccccn12)c1ccccc1, the Potency was “inactive”.
With CCC(C)(C)NC(=O)CN(Cc1cccs1)C(=O)CNS(=O)(=O)c1ccc(F)cc1 the Potency was “inactive”.
With COc1cc([N+](=O)[O-])ccc1NC(=O)CN1CCCC1 the Potency was “inactive”.
In the case of Cc1cc(C)c2c(c1)c(C)cc1nnc(SCC(=O)NCc3ccco3)n12, the Potency is reported as “inactive”.
In the case of Cn1nc(C(F)(F)F)c2cc(NC(=O)OCC(C)(C)C)sc21, the Potency is reported as “inactive”.
For CCc1c(SCCC(=O)O)nc2ccccc2c1C, the Potency was “inactive”.
For Cc1ccccc1OCC(=O)Nc1c(C(=O)Nc2ccccc2F)oc2ccccc12, the Potency was “inactive”.
For COc1cccc(/C=C2\C=C(c3ccc(C)cc3)OC2=O)c1OC(C)=O, the Potency was “inactive”.
In the case of O=C(CN1C(=O)COc2ccc(Cl)cc21)N1CCOCC1, the Potency is reported as “inactive”.
For O=C1Nc2c(Br)cc(Br)cc2C1(O)N1CCOCC1 (centres undefined), the Potency was 3.66 µM (active).
For CCC(=O)OCc1c(C(F)(F)F)nn(C)c1Oc1cccc(C(F)(F)F)c1, the Potency was “inactive”.
With CN(C)c1cc[n+](Cc2ccccc2)cc1 the Potency was 0.411 µM (active).
For CC(N)(C(=O)O)c1ccc(-c2nn[nH]n2)cc1 (centres undefined), the Potency was “inactive”.
With C=CCn1c(-c2ccc(Cl)cc2)ccc(C#N)c1=O the Potency was “inactive”.
In the case of COc1ccc(S(=O)(=O)N(C)CC(=O)NCCCN2CCOCC2)cc1Cl, the Potency is reported as “inactive”.
With COc1ccc(OC)c(Cc2nnc(CCC(=O)NC3CCCC3)o2)c1 the Potency was “inactive”.
In the case of CC(NC(=O)COc1ccc(-c2ccccc2)cc1)C1CCCO1 (centres undefined), the Potency is reported as 11.6 µM (active).
In the case of O=C(Cn1ccc([N+](=O)[O-])n1)NCc1cccs1, the Potency is reported as “inactive”.
In the case of CCCOC1CCCN(Cc2cn(C)nc2-c2ccccc2F)C1 (centres undefined), the Potency is reported as “inactive”.
With Cn1c(SCC(=O)Nc2ccc(N3CCOCC3)cc2)nnc1C(F)(F)F the Potency was “inactive”.
In the case of Cc1cc(C)c2c(Cn3ccnc3)cc(=O)oc2c1, the Potency is reported as “inactive”.
With COc1ccc(Nc2cc(=O)oc3ccccc23)cc1 the Potency was 4.11 µM (active).
With CCCn1c(N)c(C(=O)CSc2nnc(Cc3cccs3)n2C2CC2)c(=O)[nH]c1=O the Potency was “inactive”.
In the case of CC(C)NC(=O)Nc1ccc2c(c1)C(=O)N([C@H](C)CO)C[C@H](C)[C@@H](CN(C)Cc1ccc(C(F)(F)F)cc1)OCCCC[C@@H](C)O2, the Potency is reported as “inactive”.
For O=C(NCc1ccco1)C1CCCN1S(=O)(=O)c1ccccc1C(F)(F)F (centres undefined), the Potency was “inactive”.
With O=C1C=CC(=O)N1c1ccc(N2CCCCC2)cc1 the Potency was 1.16 µM (active).
In the case of C=Cc1ccc(Cn2c(C(=O)OC)cc3sc(C)cc32)cc1, the Potency is reported as “inactive”.
With CCn1c(O)c2ccc(C(=O)N=NC(=O)c3cccnc3)cc2c1O the Potency was “inactive”.
For Nc1ncc(CN2CCCC(C(=O)Nc3ccc(-c4ccco4)cc3)C2)cn1 (centres undefined), the Potency was “inactive”.
With COc1ccc(N2C(=O)C(Cc3ccccc3)NC2=S)cc1 (centres undefined) the Potency was “inactive”.
For Cc1c(S(=O)(=O)NCc2ccccc2)c(=O)n(C)c(=O)n1C, the Potency was “inactive”.
For O=C(Nc1ccc(OC(F)(F)F)cc1)c1ccc2c(c1)no[n+]2[O-], the Potency was 3.66 µM (active).
With Cc1ccc(NC(=O)CSCC(=O)N2CCOCC2)cc1 the Potency was “inactive”.
With Cc1ccc(S/C(=N\S(=O)(=O)c2ccc(Cl)cc2)c2ccccc2)cc1 the Potency was 10.3 µM (active).
In the case of CCOC(=O)/C(C#N)=C/c1ccc(N2CCN(Cc3ccccc3)CC2)cc1, the Potency is reported as 20.6 µM (active).
With CCn1c(SCC(=O)Nc2sc(C)c(C)c2C#N)nnc1C1CC1 the Potency was “inactive”.
For C=CC[n+]1c(-c2ccc(C)cc2)csc1NNC(=O)Nc1ccccc1, the Potency was 9.2 µM (active).
With CC1(C)C=Cc2c(ccc(C(=O)/C=C/c3ccccc3)c2O)O1 the Potency was 8.91 µM (active).
In the case of Cc1cccc(NC(=O)C2CCN(S(=O)(=O)c3c(C)noc3/C=C/c3ccco3)CC2)c1, the Potency is reported as 20.6 µM (active).
For O=C(c1ccncc1)c1ccc([N+](=O)[O-])cc1, the Potency was “inactive”.
For COC(=O)c1cccc(NC(=O)c2cccc(N3C(=O)CCC3=O)c2)c1, the Potency was “inactive”.
In the case of Cc1cccc(OCC(=O)Nc2ccc(NC(=O)c3ccco3)c(C)c2)c1, the Potency is reported as 16.4 µM (active).
With COc1ccc(N2CCN(C(=O)c3cn(C)c4ccc(S(=O)(=O)N5CCOCC5)cc4c3=O)CC2)cc1 the Potency was “inactive”.
For CCOC(=O)c1nnn(CC(=O)Nc2cccc(F)c2)c1C(=O)OCC, the Potency was “inactive”.
With Cc1cc2c(c(=O)n1Cc1ccco1)C(c1ccccc1)C(C#N)=C(N)O2 (centres undefined) the Potency was “inactive”.
In the case of CCOC(=O)NNC(=O)c1ccc(Cl)cc1, the Potency is reported as “inactive”.
In the case of COc1cc(C(=O)NC2CCN(Cc3ccccc3)CC2)cc(Cl)c1OC(C)C, the Potency is reported as 20.6 µM (active).
With CC(=O)c1cc(-c2ccccc2)n(CC(=O)NC2CCCCC2)c1C the Potency was “inactive”.
For COc1ccc(CNc2nc(-c3ccc(Cl)cc3)cc(C(F)(F)F)n2)cc1, the Potency was 18.4 µM (active).
For C/C=C/C(=O)OCc1csc(CC(=O)Nc2ccccc2C)n1, the Potency was “inactive”.
For CCOC(=O)CSc1nnc(CNc2nc(-c3ccccc3)cs2)n1C, the Potency was “inactive”.
For Cc1ccc(S(=O)(=O)Cc2cc(-c3ccc(Cl)cc3)no2)cc1, the Potency was “inactive”.
In the case of O=C(O)/C=C\C(=O)Nc1ccc(OCc2ccccc2)cc1, the Potency is reported as “inactive”.
With N/C(=N\S(=O)(=O)c1ccc(Cl)cc1)N1CCOCC1 the Potency was “inactive”.
For CC(C)(C)C1CCC(=NNC(=O)c2ccc(Br)o2)CC1 (centres undefined), the Potency was “inactive”.
With CN(CCO)S(=O)(=O)c1ccc2c(c1)C(=O)c1cc(S(=O)(=O)N(C)CCO)ccc1-2 the Potency was “inactive”.
In the case of CCOc1cc(C(=O)O)ccc1OCCOc1ccccc1, the Potency is reported as “inactive”.
With Cc1cc(C)cc(C(=O)NC2C(=O)N3C(C(=O)O)=C(CSc4nnc(C)s4)CSC23)c1 (centres undefined) the Potency was “inactive”.
In the case of COC(=O)c1ccc2c(=O)n(CCN3CCOCC3)c(SCC(=O)Nc3cccc(OC)c3)nc2c1, the Potency is reported as “inactive”.
In the case of O=C(Nc1cccc(Cc2ccccc2)c1)Nc1ccc2nc([C@@H]3O[C@H](CO)[C@@H](O)[C@H](O)[C@H]3O)[nH]c2c1, the Potency is reported as “inactive”.
For O=C(Nc1ccc(Cl)cc1)c1cnn2c1NC(=C1CC1)C=C2C(F)F, the Potency was “inactive”.
